Experimental findings from PubChem BioAssay (NCI) are described below.

Each structure is given as a SMILES string. Compounds without any hit were thinned out: in the full panel of roughly 83,000, 20% have a hit.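 Cells were grown in 96-well plates and exposed to the test compound at a single concentration for 48 hours; results are reported as percent growth, with values below 10 considered active.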 A number with no mark means an inactive call. Activity calls are given as the source filed them.

Some test systems named below: NCI-H23 lung; NCI-H226 lung; NCI-H322M lung; HOP-62 NSCLC; NCI-H460 lung; HOP-92 NSCLC; NCI-H522 lung; A549/ATCC NSCLC; 786-0 renal; COLO 205 colon.
Common to all, as to assay: NCI-60 one-dose screen, 48 h (100 = growth as untreated, 0 = no growth, -100 = all killed)
What all share (settings): 10 µM unless noted

Consider `COc1ccc(-c2nn(-c3ccccc3)cc2/C=C2/SC(=S)N(C)C2=O)cc1`, for which the growth with NCI-H23 lung is 94.5%; with NCI-H226 lung, 55.1%; with NCI-H322M lung, 60.8%; in the assay with HOP-62 NSCLC, 25.3%; with NCI-H460 lung, 11.2%; in the assay with HOP-92 NSCLC, 74.7%. For the same compound, the growth in the assay with NCI-H522 lung is 91.2%; in the assay on A549/ATCC NSCLC it was 36.8%; in the assay on 786-0 renal it was 1.33% (active); in the assay with COLO 205 colon, 64.4%.

As for `N=C(N)c1ccc(-c2ccc(-c3ccc(Cl)cc3)s2)nc1`, the growth in the assay on NCI-H23 lung is 62.8%; in the assay with NCI-H226 lung it was 84.5%; in the assay with NCI-H322M lung, -30.3% (active); with HOP-62 NSCLC it was 36%; with NCI-H460 lung, -90.2% (active); with HOP-92 NSCLC it was 65.1%. The growth with NCI-H522 lung is -52.5% (active); in the assay on A549/ATCC NSCLC it was -30.8% (active); in the assay on 786-0 renal, 71.3%; with COLO 205 colon it was -71.8% (active).

Consider `CCn1cc(C(=O)N/N=C/c2cccs2)c(=O)c2cc(F)c(N3CCNC(C)C3)c(F)c21` (stereo not given), for which the growth with NCI-H23 lung was 89.8%; in the assay with NCI-H226 lung, 76%; with NCI-H322M lung, 84.1%; with HOP-62 NSCLC, 72.4%; with NCI-H460 lung, 23.6%; with HOP-92 NSCLC, 53.8%. The growth with NCI-H522 lung is 71.1%; with A549/ATCC NSCLC, 44%; in the assay with 786-0 renal, 67.8%; in the assay with COLO 205 colon, -41.7% (active).

With `CN[C@]12CC3(C=CC(=O)C=C3)O[C@@]1(Cc1ccc(OC)cc1)N(C)C(=O)N2`, the growth is 82.8% with NCI-H23 lung; 22.2% in the assay with NCI-H226 lung; 49.7% in the assay on NCI-H322M lung; 23.9% with HOP-62 NSCLC; 98.7% in the assay with NCI-H460 lung; 39.3% with HOP-92 NSCLC. Also, the growth in the assay with NCI-H522 lung is -46.5% (active); in the assay on A549/ATCC NSCLC, 79.7%; in the assay on 786-0 renal, 6.84% (active); in the assay on COLO 205 colon, 19%.

For `Nc1ncnc2c1N=C(c1ccc(Cl)cc1)CC(c1ccc3c(c1)OCO3)N2` (stereo not given), the growth was 100% in the assay with NCI-H23 lung; 90.8% in the assay on NCI-H226 lung; 112% with NCI-H322M lung; 88.1% in the assay on HOP-62 NSCLC; 103% with NCI-H460 lung; 59.8% in the assay with HOP-92 NSCLC. Also, the growth is 89.7% with NCI-H522 lung, 98.4% with A549/ATCC NSCLC, 91.6% in the assay on 786-0 renal and 98.6% in the assay on COLO 205 colon.

For `O=C1/C(=C/c2ccc(Cl)cc2)COc2ccc(O)c(O)c21`, the growth was 42.3% in the assay with NCI-H23 lung; 90.6% in the assay on NCI-H226 lung; 37.5% in the assay with NCI-H322M lung; -22.7% (active) in the assay on HOP-62 NSCLC; 31.1% in the assay on NCI-H460 lung; -5.33% (active) with HOP-92 NSCLC. Also, the growth in the assay with NCI-H522 lung is -60.9% (active); in the assay with A549/ATCC NSCLC, 42.9%; with 786-0 renal, -80.8% (active); with COLO 205 colon, 27.7%.

For the compound `COc1cc(/C=C/C(=O)c2cccc(Nc3nc(Nc4ccccc4)nc(Nc4ccccc4)n3)c2)cc(OC)c1OC`, the growth in the assay with NCI-H23 lung was 40.7%; with NCI-H226 lung, 68.6%; with NCI-H322M lung, 87.2%; in the assay on HOP-62 NSCLC, 74.6%; with NCI-H460 lung it was 59.9%; with HOP-92 NSCLC it was -48.2% (active). For the same compound, the growth in the assay on NCI-H522 lung was 87.8%; with A549/ATCC NSCLC, 59.5%; in the assay with 786-0 renal, 65.1%; in the assay on COLO 205 colon it was 61.2%.

In the case of `CCOc1ccc(NC(=O)CSc2oc(-c3ccccc3)nc2S(=O)(=O)c2ccc(F)cc2)cc1`, the growth was 65.8% in the assay on NCI-H23 lung; 80.2% in the assay with NCI-H226 lung; 75.5% in the assay on NCI-H322M lung; 58.2% with HOP-62 NSCLC; 53.9% with NCI-H460 lung; 31.1% in the assay on HOP-92 NSCLC. For the same compound, the growth in the assay on NCI-H522 lung was 67.8%; in the assay on A549/ATCC NSCLC, 46%; with 786-0 renal, 45.5%; with COLO 205 colon it was 93.2%.

As for `N#Cc1c(-c2ccccc2)cc(-c2ccccc2)n(CCCCCC(=O)Nc2ccccc2N)c1=O`, the growth is 81.2% with NCI-H23 lung; 69.9% in the assay on NCI-H226 lung; 81.5% in the assay with NCI-H322M lung; 82.3% in the assay on HOP-62 NSCLC; 50.9% in the assay on NCI-H460 lung; 51.9% with HOP-92 NSCLC. For the same compound, the growth in the assay with NCI-H522 lung is 55.8%; in the assay on A549/ATCC NSCLC, 71.2%; in the assay on 786-0 renal it was 57.6%; in the assay with COLO 205 colon, 84%.

Consider `O=C1NC(=O)c2c1c1c3ccccc3ccc1c1[nH]c3ccc(Br)cc3c21`, for which the growth was 2.08% (active) with NCI-H23 lung; 48.9% in the assay on NCI-H226 lung; 21% with NCI-H322M lung; 22.3% in the assay with HOP-62 NSCLC; 3.5% (active) in the assay on NCI-H460 lung; 7.3% (active) in the assay on HOP-92 NSCLC. In addition, the growth in the assay with NCI-H522 lung is 20.1%; in the assay on A549/ATCC NSCLC, 18.8%; in the assay on 786-0 renal, 30.7%; in the assay on COLO 205 colon, 9.33% (active).

With `O=C(NNc1nccc(Nc2ccc(S(=O)(=O)Nc3ccncc3)cc2)n1)c1ccccc1`, the growth in the assay on NCI-H23 lung is 5.18% (active); in the assay on NCI-H226 lung, 108%; in the assay on NCI-H322M lung, 96.9%; in the assay on HOP-62 NSCLC, 89.2%; with NCI-H460 lung, 119%; in the assay with HOP-92 NSCLC, 103%. Besides, the growth is 94.5% in the assay on NCI-H522 lung, 96.8% in the assay on A549/ATCC NSCLC, 93.8% in the assay with 786-0 renal and 122% with COLO 205 colon.

Take `C=CCn1cc(-c2nc3ccccc3s2)c2cc(-c3ccc4c5c(cccc35)C(=O)N(N)C4=O)ccc21`: the growth in the assay on NCI-H23 lung was 88.2%; with NCI-H226 lung it was 89.8%; in the assay on NCI-H322M lung, 96.9%; in the assay on HOP-62 NSCLC, 90.2%; in the assay on NCI-H460 lung, 98.9%; in the assay on HOP-92 NSCLC it was 93.7%. Also, the growth in the assay on NCI-H522 lung was 84.9%; in the assay on A549/ATCC NSCLC, 105%; in the assay on 786-0 renal, 99.3%; with COLO 205 colon, 109%.

`O=C1c2cccc3cccc(c23)C(=O)N1N1C(=O)c2cccc3c(N4CCOCC4)ccc(c23)C1=O`: the growth in the assay with NCI-H23 lung was 89.1%; in the assay with NCI-H226 lung, 95.4%; in the assay on NCI-H322M lung it was 94.5%; in the assay on HOP-62 NSCLC, 87.3%; with NCI-H460 lung, 101%; with HOP-92 NSCLC, 85.6%. Also, the growth in the assay with NCI-H522 lung was 102%; in the assay with A549/ATCC NSCLC it was 95.5%; with 786-0 renal, 102%; with COLO 205 colon it was 108%.

With `COc1ccc(C(=O)C2C(c3ccc(OC)cc3)CN(C)C23C(=O)Nc2ccccc23)cc1` (stereo not given), the growth is 86.1% in the assay on NCI-H23 lung; 88% in the assay with NCI-H226 lung; 103% in the assay on NCI-H322M lung; 94.3% with HOP-62 NSCLC; 97.7% in the assay with NCI-H460 lung; 83% with HOP-92 NSCLC. In addition, the growth with NCI-H522 lung was 76.4%; with A549/ATCC NSCLC, 87.9%; with 786-0 renal, 96%; with COLO 205 colon it was 105%.
